# Source: PubChem BioAssay
# Inconclusive results are not listed. Active and inactive are the calls of the source.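 The calls were made as follows, unless noted: active = normalized viability below 100% at a tested concentration; inactive = the rest.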
# Tests used:
# [1] = viability loss in pontine glioma line – cell-based, SU-DIPG-XVII, MIPE5.0, CellTiter-Glo, qHTS, dose response (AID 1347060; cut-off not given, nearly all actives have AC50 up to about 26 µM;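 also: cells exposed to compound for 48 hours before viability readout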); details: CellTiter-Glo ATP luminescence
# [2] = viability loss in pontine glioma line – cell-based, JHH-DIPG-1, MIPE4.0, CellTiter-Glo, qHTS, dose response (AID 1347062; cut-off not given, nearly all actives have AC50 up to about 27 µM;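 also: cells exposed to compound for two days before readout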); details: JHH-DIPG-1 viability, CellTiter-Glo ATP luminescence
# [3] = viability loss in pontine glioma line – cell-based, SU-DIPG-IV, MIPE4.0, CellTiter-Glo, qHTS, dose response (AID 1347063; cut-off not given, nearly all actives have AC50 up to about 30 µM;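 also: compound exposure lasted 48 hours before the viability readout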); details: CellTiter-Glo ATP luminescence
# [4] = viability loss in pontine glioma line – cell-based, SU-DIPG-XXV, MIPE5.0, CellTiter-Glo, qHTS, dose response (AID 1347065; cut-off not given, nearly all actives have AC50 up to about 26 µM;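 also: cells exposed to compound for 48 hours before ATP readout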); details: CellTiter-Glo ATP luminescence
# [5] = growth inhibition of DIPG cells – cell-based, MIPE4.0 library, CellTiter-Glo luminescence, qHTS (AID 1347066; cut-off not given, nearly all actives have AC50 up to about 30 µM;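 also: cells exposed to compound for 48 hours before readout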); details: SU-DIPG-VI viability, CellTiter-Glo ATP luminescence
# [6] = JHH-DIPG-1 glioma cell viability, MIPE5.0 library, CellTiter-Glo luminescence, qHTS (AID 1347067; cut-off not given, nearly all actives have AC50 up to about 26 µM;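 also: cells exposed to compound for 48 hours before readout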); details: JHH-DIPG-1 glioma viability, CellTiter-Glo ATP luminescence
# [7] = growth inhibition of DIPG cells – cell-based, MIPE5.0 library, qHTS (AID 1347068; cut-off not given, nearly all actives have IC50 up to about 30 µM;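 also: cells exposed to compound for 48 hours before viability readout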); details: SU-DIPG-XXV viability
# [8] = viability loss with induced miR-34 in A549 – imaging, A549 dox-inducible miR-34, nuclei and caspase counts, primary screen (AID 1347080;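 active = compounds whose cell count with miR-34 switched on is under 0.7 times the count with it off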); details: A549 miR-34 inducible, Hoechst nuclei count, 48 h
# [9] = compounds altering HSF1 focus formation in cells – imaging, Selleck Cancer Library (AID 1347162; in the data active = plate-normalised HSF1 focus index below about 0.46); details: human cells, HSF1 nuclear foci imaging, at 10 µM; SSMD: measured here: HSF1 foci SSMD mean; cell count: measured here: cell number; plate-normalised HSF1 focus index: stronger effect = lower value
# [10] = MELAS cybrid and Rieske KO viability enhancers – cell-based, MELAS cybrids, Rieske KO mouse fibroblasts, CellTiter-Glo, primary screen (AID 1508586;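 active = mean z-score across replicates of 1.96 or higher in either the MELAS or the Rieske mutant cell line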;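 also: z relative to plate mean and SD of compound and empty wells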); details: low glucose
# [11] = drug combination growth inhibition, ovarian cancer – cell-based, oncology-focused library, rucaparib conditional, profiling panel (AID 1508598); details: patient-derived ovarian cancer cells, CellTiter-Glo viability, 144 h, stronger effect = lower value
# [12] = growth inhibition, single agent or in combination, cell-based, chromothripsis tumors, cisplatin or BGB combos (AID 1671449; in the data active = inhibition above about 80%;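 also: cells exposed for 96 hours; 0% = vehicle DMSO and 100% = killing by high DMSO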); details: LFS_MB_P medulloblastoma cells
# [13] = growth inhibition, single agent and combos, cell-based, chromothripsis tumors, cisplatin or BGB combos (AID 1671450; in the data active = inhibition above about 80%;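 also: cells exposed to compound for four days; 0% = vehicle DMSO and 100% = cell killing by high DMSO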); details: HDN33 neuroblastoma cells, stronger effect = higher value
# [14] = growth inhibition, single agents and combos, ICB984, cell-based, cisplatin or BGB combos, synergistic combos for chromothripsis tumors (AID 1671451; call rule not given here;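 also: cells exposed for 96 hours before readout; 0% = vehicle DMSO and 100% = killing by high DMSO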); details: ICB984 medulloblastoma cells, drug combinations, stronger effect = higher value
# [15] = growth inhibition, single agents and combos, HTB85, cell-based, BGB or cisplatin IC20 combos, synergistic combos for chromothripsis tumors (AID 1671453; in the data active = inhibition above about 80%;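 also: cells exposed for 96 hours before readout; 0% = vehicle DMSO and 100% = high DMSO killing control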); details: HTB85 osteosarcoma cells, drug combinations, stronger effect = higher value
# [16] = growth inhibition, MDA-MB-436, cell-based, BGB or cisplatin combos, synergistic combos for chromothripsis tumors (AID 1671458; call rule not given here;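 also: cells exposed for 96 hours; 0% = vehicle DMSO and 100% = killing by high DMSO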); details: MDA-MB-436 breast carcinoma growth inhibition, drug combinations, stronger effect = higher value
# [17] = BT084 cell growth, single and combined drugs, ICGC_MB145, cisplatin and BGB IC40 combos (AID 1671461; in the data active = inhibition above about 80%;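 also: cells exposed to drugs for 96 hours; 0% = vehicle DMSO and 100% = high DMSO full killing control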); details: BT084 medulloblastoma cells, drug combinations, stronger effect = higher value
# [18] = RCMB18 cell growth, single agent and combined, cisplatin and BGB IC40 combos (AID 1671462; in the data active = inhibition above about 80%;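 also: cells exposed to compound for four days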); details: RCMB18 medulloblastoma cells, stronger effect = higher value
# [19] = CRL1545 cell growth, single agent and combined, cisplatin and BGB IC20 combos (AID 1671464; in the data active = inhibition above about 80%;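 also: cells exposed to compound for 96 hours before readout; 0% = vehicle DMSO and 100% = high DMSO killing control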); details: CRL1545 osteosarcoma cells, stronger effect = higher value
# [20] = stronger effect = lower value, cell number ratio, induced over uninduced
# [21] = measured here: relative caspase fold change +Dox/-Dox
# [22] = measured here: total cells with miR-34 induction, stronger effect = lower value
# [23] = measured here: total cells without miR-34 induction
# [24] = MELAS cybrid survival, CellTiter-Glo 48 h, stronger effect = higher value
# [25] = Rieske KO mouse fibroblast survival, CellTiter-Glo 72 h
# [26] = measured here: with BGB IC20 combination, at 0.5 µM
# [27] = measured here: with cisplatin IC20 combination, at 0.5 µM
smiles,measurement,setting,value
CCc1ccc(C(=O)Nc2cc(CN3CCN(C)CC3)cc(C(F)(F)F)c2)cc1C#Cc1cnc2ccnn2c1,AC50,[1],14.8 µM (active)
same,AC50,[2],10.5 µM (active)
same,AC50,[3],7.43 µM (active)
same,AC50,[4],11.8 µM (active)
same,AC50,[5],16.6 µM (active)
same,AC50,[6],13.2 µM (active)
same,IC50,[7],14.8 µM (active)
Cn1cncc1[C@@](N)(c1ccc(Cl)cc1)c1ccc2c(c1)c(-c1cccc(Cl)c1)cc(=O)n2C,AC50,[1],33.2 µM (active)
same,AC50,[2],23.5 µM (active)
same,AC50,[3],8.33 µM (active)
same,AC50,[4],16.6 µM (active)
same,AC50,[5],18.7 µM (active)
same,AC50,[6],18.6 µM (active)
same,fold change,[8]; [20],1.1 (inactive)
same,fold change,[8]; [21],0.725
same,cell count,[8]; [22],5030
same,cell count,[8]; [23],4560
same,SSMD,[9],-8.89
same,cell count,[9],4640
same,plate-normalised HSF1 focus index,[9],0.564 (inactive)
same,z-score,[10]; [24],-0.557 (inactive)
same,z-score,[10]; [25],-0.393
same,viability,"[11]; at 0.000305 µM, OCI-C5x cells, with rucaparib 10 µM, 100% = cells with rucaparib alone",113% (inactive)
same,viability,"[11]; at 0.000305 µM, OCI-C5x cells, without rucaparib",115% (inactive)
same,viability,"[11]; at 0.000305 µM, OCI-P5x cells, with rucaparib 20 µM, 100% = cells with rucaparib alone",102% (inactive)
same,viability,"[11]; at 0.000305 µM, OCI-P5x cells, without rucaparib",113% (inactive)
same,viability,"[11]; at 0.00122 µM, OCI-C5x cells, with rucaparib 10 µM, 100% = cells with rucaparib alone",118% (inactive)
same,viability,"[11]; at 0.00122 µM, OCI-C5x cells, without rucaparib",111% (inactive)
same,viability,"[11]; at 0.00122 µM, OCI-P5x cells, with rucaparib 20 µM, 100% = cells with rucaparib alone",103% (inactive)
same,viability,"[11]; at 0.00122 µM, OCI-P5x cells, without rucaparib",109% (inactive)
same,viability,"[11]; at 0.00488 µM, OCI-C5x cells, with rucaparib 10 µM, 100% = cells with rucaparib alone",115% (inactive)
same,viability,"[11]; at 0.00488 µM, OCI-C5x cells, without rucaparib",122% (inactive)
same,viability,"[11]; at 0.00488 µM, OCI-P5x cells, with rucaparib 20 µM, 100% = cells with rucaparib alone",107% (inactive)
same,viability,"[11]; at 0.00488 µM, OCI-P5x cells, without rucaparib",107% (inactive)
same,viability,"[11]; at 0.0195 µM, OCI-C5x cells, with rucaparib 10 µM, 100% = cells with rucaparib alone",114% (inactive)
same,viability,"[11]; at 0.0195 µM, OCI-C5x cells, without rucaparib",123% (inactive)
same,viability,"[11]; at 0.0195 µM, OCI-P5x cells, with rucaparib 20 µM, 100% = cells with rucaparib alone",98.9% (active)
same,viability,"[11]; at 0.0195 µM, OCI-P5x cells, without rucaparib",85.9% (active)
same,viability,"[11]; at 0.0781 µM, OCI-C5x cells, with rucaparib 10 µM, 100% = cells with rucaparib alone",111% (inactive)
same,viability,"[11]; at 0.0781 µM, OCI-C5x cells, without rucaparib",121% (inactive)
same,viability,"[11]; at 0.0781 µM, OCI-P5x cells, with rucaparib 20 µM, 100% = cells with rucaparib alone",92.4% (active)
same,viability,"[11]; at 0.0781 µM, OCI-P5x cells, without rucaparib",67.4% (active)
same,viability,"[11]; at 0.313 µM, OCI-C5x cells, with rucaparib 10 µM, 100% = cells with rucaparib alone",113% (inactive)
same,viability,"[11]; at 0.313 µM, OCI-C5x cells, without rucaparib",99.3% (active)
same,viability,"[11]; at 0.313 µM, OCI-P5x cells, with rucaparib 20 µM, 100% = cells with rucaparib alone",74.4% (active)
same,viability,"[11]; at 0.313 µM, OCI-P5x cells, without rucaparib",66.7% (active)
same,viability,"[11]; at 1.25 µM, OCI-C5x cells, with rucaparib 10 µM, 100% = cells with rucaparib alone",101% (inactive)
same,viability,"[11]; at 1.25 µM, OCI-C5x cells, without rucaparib",104% (inactive)
same,viability,"[11]; at 1.25 µM, OCI-P5x cells, with rucaparib 20 µM, 100% = cells with rucaparib alone",23.5% (active)
same,viability,"[11]; at 1.25 µM, OCI-P5x cells, without rucaparib",28.3% (active)
same,viability,"[11]; at 5 µM, OCI-C5x cells, with rucaparib 10 µM, 100% = cells with rucaparib alone",1.75% (active)
same,viability,"[11]; at 5 µM, OCI-C5x cells, without rucaparib",5.47% (active)
same,viability,"[11]; at 5 µM, OCI-P5x cells, with rucaparib 20 µM, 100% = cells with rucaparib alone",0.988% (active)
same,viability,"[11]; at 5 µM, OCI-P5x cells, without rucaparib",1.42% (active)
Cc1ccc2nc(NCCN)c3ncc(C)n3c2c1,AC50,[1],8.33 µM (active)
same,AC50,[2],2.35 µM (active)
same,AC50,[3],20.9 µM (active)
same,AC50,[4],8.33 µM (active)
same,AC50,[6],13.2 µM (active)
same,fold change,[8]; [20],1.09 (inactive)
same,fold change,[8]; [21],0.561
same,cell count,[8]; [22],6190
same,cell count,[8]; [23],5680
same,z-score,[10]; [24],-0.409 (inactive)
same,z-score,[10]; [25],-2.24
same,inhibition,"[12]; at 0.5 µM, stronger effect = higher value",11.2% (inactive)
same,inhibition,"[12]; measured here: combination with BGB IC20, at 0.005 µM",0.796%
same,inhibition,"[12]; measured here: combination with BGB IC40, at 0.005 µM",-31.1%
same,inhibition,"[12]; measured here: combination with BGB IC40, at 0.05 µM",-6.91%
same,inhibition,"[12]; measured here: combination with cisplatin, at 0.5 µM, stronger effect = higher value",74.2%
same,inhibition,"[12]; measured here: combination with cisplatin, at 5 µM, stronger effect = higher value",-17.8%
same,inhibition,"[13]; BGB combo, at 5 µM",63.5%
same,inhibition,[13]; at 0.5 µM,-5% (inactive)
same,inhibition,"[13]; cisplatin combo, at 5 µM",55.9%
same,inhibition,[13]; [26],-7.6%
same,inhibition,[13]; [27],2.54%
same,inhibition,"[13]; single agent, at 5 µM",57.3%
same,inhibition,"[14]; BGB IC20 combo, at 0.005 µM",10.7%
same,inhibition,"[14]; BGB IC40 combo, at 0.005 µM",-98.8%
same,inhibition,"[14]; BGB IC40 combo, at 0.05 µM",52.7%
same,inhibition,[14]; at 0.5 µM,-16% (inactive)
same,inhibition,"[14]; cisplatin combo, at 0.05 µM",50.8%
same,inhibition,"[14]; cisplatin combo, at 0.5 µM",-17.9%
same,inhibition,"[14]; cisplatin combo, at 5 µM",-22.2%
same,inhibition,"[14]; measured here: 5 uM single agent, at 5 µM",-10.1%
same,inhibition,[15]; at 0.5 µM,7.35% (inactive)
same,inhibition,"[15]; measured here: with BGB IC20, at 0.5 µM",19.2%
same,inhibition,"[15]; measured here: with BGB IC20, at 5 µM",98.1%
same,inhibition,"[15]; measured here: with cisplatin IC20, at 0.5 µM",-7.65%
same,inhibition,"[15]; measured here: with cisplatin IC20, at 5 µM",89.2%
same,inhibition,"[15]; single agent, at 5 µM",91.7%
same,inhibition,[16]; at 0.5 µM,-3.06% (inactive)
same,inhibition,"[16]; measured here: BGB combination, at 0.5 µM",-13.7%
same,inhibition,"[16]; measured here: BGB combination, at 5 µM",65.6%
same,inhibition,"[16]; measured here: cisplatin combination, at 0.5 µM",6.41%
same,inhibition,"[16]; measured here: cisplatin combination, at 5 µM",80.2%
same,inhibition,[17]; at 0.5 µM,4.08% (inactive)
same,inhibition,"[17]; cisplatin combination, at 0.5 µM",-3.36%
same,inhibition,"[17]; cisplatin combination, at 5 µM",46.6%
same,inhibition,"[17]; measured here: BGB IC40 combination 0.05 uM, at 0.05 µM",-4.49%
same,inhibition,"[17]; single agent, at 5 µM",32.4%
same,inhibition,[18]; at 0.5 µM,1.56% (inactive)
same,inhibition,"[18]; cisplatin combo, at 5 µM",76%
same,inhibition,"[18]; measured here: BGB IC40 combination, at 0.05 µM",1.88%
same,inhibition,"[18]; measured here: combination with cisplatin, at 0.5 µM",32.9%
same,inhibition,"[18]; single agent, at 5 µM",33.3%
same,inhibition,[19]; at 0.5 µM,-12.7% (inactive)
same,inhibition,[19]; [26],-11.3%
same,inhibition,[19]; [27],-13.3%
same,inhibition,"[19]; single agent, at 0.05 µM",-17.3%
same,inhibition,"[19]; single agent, at 5 µM",99.7%
